Measured values reported in PubChem BioAssay (EPA / NIEHS).
Active and inactive are the calls of the source. How the source made its calls: active means hit-call score of the fitted dose curve at least 0.9, where 1 is the maximum; inactive means score below 0.9. *1 amine or outer side, *2 acyl side, *3 side chain or, on linkers, in order; H or OH if unused. Where a SMILES comes first, the peptide text is derived from it. Bridges are numbered along the chain shown (N, C = ends). Roman numbers before positions name the chains, in order. [ ]: non-standard residue; d: D form. Actinocin(9to1) = Cc1c2oc3c(C)ccc(C(=O)[*:1])c3nc-2c(C(=O)[*:2])c(N)c1=O; NMeV = CN[C@H](C(=O)O)C(C)C; Sar = CNCC(=O)O

These molecules were tested on SRY-box transcription factor 17 (SOX17) Protein Expression, Deisenroth Lab, SOX17 (gene 64321) (assay: CCTE_Deisenroth_DEVTOX-GLR_legacy_Sox17: (Legacy) CCTE's DevTox GLR-Endo Assay Evaluation of SRY-box transcription factor 17 (SOX17) Protein Expression, Deisenroth Lab (AID 2284341)). Conditions: actives raise or lower the signal.
Method: CCTE_Deisenroth_DEVTOX-GLR_legacy assay is a cell-based, multiplex-readout assay that uses RUES2-GLR, a human pluripotent cell line, with measurements taken at 48 hours after chemical dosing in a 384-well microplateCCTE_Deisenroth_DEVTOX-GLR_legacy_Sox17 is one of 4 assay components calculated from the CCTE_Deisenroth_DEVTOX-GLR_legacy assay and it measures an increase in the percentage of cells in an endoderm state. It is designed to make measurements of inducible reporter a form of fluorescent protein induction as detected with optical fluorescence microscopy. Percentage Sox17+ cells are determined by calculating the number of Sox17+ cells divided by cell count. A cell is Sox17+ if the cell Sox17 mean intensity is 5x BMAD above the pluripotent control median cell Sox17 mean. The assay endpoints were analyzed with bidirectional fitting relative to 0.2% DMSO control in the CCTE_Deisenroth_DEVTOX-GLR_Endo assay.Data from the assay component CCTE_Deisenroth_DEVTOX-GLR_legacy_Sox17 was analyzed into 1 assay endpoint. This assay endpoint, CCTE_Deisenroth_DEVTOX-GLR_legacy_Sox17, was analyzed with bidirectional fitting relative to DMSO as the negative control and baseline activity. Using a type of inducible reporter, gain or loss-of-signal activity can be used to understand changes in gene expression. Furthermore, this assay endpoint can be referred to as a primary readout, because this assay has produced multiple assay endpoints where this one serves as a measure of endoderm differentiation. To generalize the intended target to other relatable targets, this assay endpoint is annotated to the transcription factor intended target family, where the subfamily is SRY-related HMG-box.
All assay protocols are aligned to the DevTox GLR-Endo assay workflow. Cells are seeded into 384-well microplates for 24 hours prior to initiating differentiation in defined media for a total duration of 48 hours. A total of two chemical exposures are administered in 24-hour intervals during the 48-hour differentiation period. At the assay termination point, cells are fixed and stained with a fluorescent dye demarcating the nucleus. High-content imaging is used to acquire brightfield and fluorescent channel images across 5 fields per well. Cell identification and mean biomarker fluorescence intensities are calculated with image analysis software to determine the total cell counts for viability assessment and the biomarker expression frequency for each lineage-dependent assay. A typical experimental design tests a 10-point concentration series (1 nM - 200 uM) for 28 compounds in single technical replicate. Assay plate controls include non-differentiated pluripotent cells (baseline control), lineage-specific differentiated cells (differentiation control), and DMSO solvent exposed differentiated cells (solvent control). Experiments typically comprise a minimum of four experimental replicates (n=4).
For `Cc1ccc(NC(=O)c2ccc(CN3CCN(C)CC3)cc2)cc1Nc1nccc(-c2cccnc2)n1`, the AC50 was 16.5 µM (active).
For `CCCCCN=C(N)N/N=C/c1c[nH]c2ccc(OC)cc12`, the AC50 was 5.47 µM (active).
In the case of `Nc1cccc2c1CN(C1CCC(=O)NC1=O)C2=O` (stereo not given), the AC50 is reported as 0.328 µM (active).
In the case of `CN1CCN2c3ccccc3Cc3ccccc3C2C1` (stereo not given), the AC50 is reported as 34.3 µM (active).
With `O=C1Cc2cc(CCN3CCN(c4nsc5ccccc45)CC3)c(Cl)cc2N1` the AC50 was 3.91 µM (active).
For `CNC(=O)c1cc(Oc2ccc(NC(=O)Nc3ccc(Cl)c(C(F)(F)F)c3)cc2)ccn1`, the AC50 was 0.609 µM (active).
With `CC1=C(/C=C/C(C)=C/C=C/C(C)=C\C(=O)O)C(C)(C)CCC1` the AC50 was 0.159 µM (active).
In the case of `O=C(c1ccc(F)cc1)C1CCN(CCn2c(=O)[nH]c3ccccc3c2=O)CC1`, the AC50 is reported as 39.9 µM (active).
`Cc1nc2sccn2c(=O)c1CCN1CCC(=C(c2ccc(F)cc2)c2ccc(F)cc2)CC1` was tested, and the AC50 was 11 µM (active).
For `CCN(CC)CCNC(=O)c1c(C)[nH]c(/C=C2\C(=O)Nc3ccc(F)cc32)c1C`, the AC50 was 0.623 µM (active).
With `COc1cc2c(Nc3ccc(Br)cc3F)ncnc2cc1OCC1CCN(C)CC1` the AC50 was 4.92 µM (active).
`O=c1[nH]c(=O)n([C@H]2C[C@H](O)[C@@H](CO)O2)cc1Br` was tested, and the AC50 was 0.857 µM (active).
For `COc1cc2ncnc(Nc3ccc(F)c(Cl)c3)c2cc1OCCCN1CCOCC1`, the AC50 was 5.74 µM (active).
For `Cc1c2oc3c(C)ccc(C(=O)N[C@@H]4C(=O)N[C@H](C(C)C)C(=O)N5CCC[C@H]5C(=O)N(C)CC(=O)N(C)[C@@H](C(C)C)C(=O)O[C@@H]4C)c3nc-2c(C(=O)N[C@@H]2C(=O)N[C@H](C(C)C)C(=O)N3CCC[C@H]3C(=O)N(C)CC(=O)N(C)[C@@H](C(C)C)C(=O)O[C@@H]2C)c(N)c1=O` (I: T[dV]P[Sar][NMeV] / II: T[dV]P[Sar][NMeV]; ester I:1-I:C, II:1-II:C; linker I:N-II:N via Actinocin(9to1)), the AC50 was 0.000544 µM (active).
With `Cc1nc(Nc2ncc(C(=O)Nc3c(C)cccc3Cl)s2)cc(N2CCN(CCO)CC2)n1` the AC50 was 0.811 µM (active).
